Source: PubChem BioAssay AID1379 (National Center for Advancing Translational Sciences (NCATS), 2008)
Out of some 200,000 compounds screened, about 560 (0.28%) were called active. Calls come from the whole dose curve; as a rule, active = well fitted inhibition curve with a large enough effect; inconclusive = small, poorly fitted or top-dose-only effect; inactive = flat fitted curve, though single readings scatter. Many of the other results were omitted from the sample, so actives are more common in it than they were.

What follows are compounds tested against Luciferin 4-monooxygenase (Photuris pensylvanica) (UniProt Q27757) (assay: Counterscreen for Luciferase (Kinase-Glo TM) Inhibition). Settings: ATP luminescence, 8 min; series mostly up to 38.3 µM; activity change, negative = inhibition: at the top concentration.
Protocol: NCGC Assay Overview: NIH Molecular Libraries Screening Centers Network [MLSCN] NIH Chemical Genomics Center [NCGC] MLSCN Grant: None Luciferase (Kinase-Glo, Promega Corporation) was assayed for its ability to generate light using ATP and luciferin as substrates. The ATP concentration in the assay (10 uM) was within the linear range of enzyme activity for the assay conditions used.
NCGC Assay Protocol Summary: Four uL of substrate mix (final concentration, 50 mM imidazole pH 7.2, 50 mM KCl, 7 mM MgCl2, 10 uM ATP, 0.01% Tween 20, 0.05% BSA) was dispensed into white 1536 well plates. Twenty-three nL of compound was delivered by a pin tool and 2 uL of luciferase detection mix (Kinase-Glo, Promega)) was added. Following 8-minute incubation at ambient temperature, luminescence was measured by a ViewLux (Perkin Elmer) at 5 seconds exposure/plate.
% is set by controls: 0 for no effect and ±100 for the full control effect; potency is the fitted concentration of half-maximal effect.
Note: nearly all actives have a fitted effect of over 60% in size.

Row | Structure (SMILES) | activity change, negative = inhibition | Potency
1 | COc1ccc(C2=Nc3cc(C)ccc3OC2)cc1 |  | 8.91 µM (active)
2 | C[C@H]1Cc2c(COc3ccccc3)nc3c(c2CO1)CN(C(=O)NCc1ccco1)CC3 | -0.257% [at 7.66 µM] (inactive) | 
3 | O=C1OCCN1C(=O)[C@H]1[C@H](c2ccccc2)C(c2ccc(F)cc2)=NN1c1ccccc1 | 4.83% [at 39.9 µM] (inactive) | 
4 | CC1(OC(=O)C2CCCC2)C(=O)C=C2C=C(c3ccc(C#N)cc3)OC=C2C1=O (centres undefined) | -2.28% (inactive) | 
5 | COc1ccc(-c2nc(-c3ccccc3)oc2Nc2ccc3ccccc3c2)cc1 | 0.504% (inactive) | 
6 | CC(=O)/C(C)=N/O | -3.88% (inactive) | 
7 | CC(=C/c1ccccc1)/C=N/NC(=O)c1cc(C)oc1C | -23.6% (inactive) | 
8 | CCN1C(=O)N[C@@H](CCc2ccccc2)C(C(=O)OC)=C1C | 0.314% [at 7.66 µM] (inactive) | 
9 | CCCCC/C=C\C[C@H](O)/C=C/C=C/C=C/[C@@H](O)CCCC(=O)O | -1.4% (inactive) | 
10 | Cn1c(-c2ccco2)nc2cc3ccccc3cc21 |  | 12.6 µM (active)
11 | COC(=O)C1=C(C(=O)OC)[C@@H]2N(C)c3ccccc3[C@@]23C[C@@H](C(=O)OC)N(C(=O)c2ccco2)C3=N1 | -2.48% [at 7.66 µM] (inactive) | 
12 | COc1ccc2nc(Nc3nc4cc5c(cc4s3)OCCO5)sc2c1 | 1.58% (inactive) | 
13 | C=CCSc1nc2ccccc2[nH]1 | -7.25% (inactive) | 
14 | CCCCCCCC/C=C\CCCCCCCC(=O)NCC(=O)O | -1.33% (inactive) | 
15 | CCCCC1=CC2=CC(=O)C(C)(OC(=O)CC)C(=O)C2=CN1CCCOC(C)C (centres undefined) | -3.21% [at 7.66 µM] (inactive) | 
16 | Cn1c(=O)n(C)c2cc(C(=O)Nc3ccc4c(c3)OCO4)ccc21 | 0.19% (inactive) | 
17 | Nc1ncc(-c2cc3ccccc3oc2=O)s1 |  | 11.2 µM (active)
18 | Cc1ccc(N2CCN(C3=NC(=O)/C(=C\c4cccs4)S3)CC2)cc1 | 6.68% (inactive) | 
19 | O=C(Oc1ccc(-c2nc(-c3ccccn3)no2)cc1)c1ccccc1 |  | 4.47 µM (active)
20 | COc1ccc(C2=NOC3(CC(=O)N(c4ccc(C)cc4)C3=O)C2)cc1 (centres undefined) | -2.28% (inactive) | 
21 | COc1ccc(-c2noc(-c3ccc(C)cc3)n2)cc1 | -1.12% (inactive) | 
22 | CC(=O)[C@H](C(c1ccccc1)N1CCOCC1)N1CCOCC1 (some centres undefined) | -6.68% [at 7.66 µM] (inactive) | 
23 | COC(=O)C1=C(C(=O)OC)[C@@H]2N(C)c3ccccc3[C@@]23C[C@@H](C(=O)OC)N(C(C)=O)C3=N1 | 0.685% [at 7.66 µM] (inactive) | 
24 | COC(=O)CCCC1=CC2=CC(=O)C(C)(OC(=O)c3cccs3)C(=O)C2=CN1CC(C)C (centres undefined) | -3.18% [at 7.66 µM] (inactive) | 

Row | Structure (SMILES) | activity change, negative = inhibition | Potency
25 | O=c1c(O)c(Br)ccc2c(Br)c(O)c(O)c(O)c12 | -3.69% (inactive) | 
26 | OCCNc1nc2ccccc2[nH]1 | -0.325% (inactive) | 
27 | COCCN1C(=O)N[C@@H](CCc2ccccc2)[C@H](C(C)=O)[C@H]1C | -8.66% [at 7.66 µM] (inactive) | 
28 | COC(=O)c1ccc(NCC(=O)N2CCCCCC2)cc1 | 0.973% (inactive) | 
29 | OC[C@H]1O[C@@H](n2cnc3c(N[C@H]4CC5CCC4C5)ncnc32)[C@H](O)[C@@H]1O (some centres undefined) | -1.73% (inactive) | 
30 | N/C(=N\OC(=O)Cc1ccc([N+](=O)[O-])cc1)c1ccccn1 | -13.1% (inactive) | 
31 | C=CC1=C2C=C(C3CC3)N(C(CO)CO)C=C2C(=O)C(C)(OC(=O)c2ccco2)C1=O (centres undefined) | -0.389% [at 7.66 µM] (inactive) | 
32 | COc1cc(SC)ccc1C(=O)Nc1nc(C)cs1 |  | 11.2 µM (active)
33 | COC/C=C/C1=CC2=CC(=O)C(C)(OC(=O)CCC(=O)OC)C(=O)C2=CO1 (centres undefined) | -2.02% (inactive) | 
34 | C=CC1=C2C=C(C3CC3)N(CC(C)C)C=C2C(=O)C(C)(OC(=O)c2ccco2)C1=O (centres undefined) | -1.36% [at 7.66 µM] (inactive) | 
35 | COc1ccc(Br)cc1C(=O)NC(=S)Nc1cc(-c2nc3ccccc3[nH]2)ccc1C | -2.2% (inactive) | 
36 | CCc1ccc(/C=C2\SC(N3CCOCC3)=NC2=O)cc1 | 0.0153% (inactive) | 
37 | COC(=O)C1=C(C(=O)OC)[C@@H]2N(Cc3ccccc3)c3ccccc3[C@@]23C[C@@H](C(=O)OC)N(S(=O)(=O)c2ccc(C(F)(F)F)cc2)C3=N1 | -5.51% [at 7.66 µM] (inactive) | 
38 | COc1cccc(C(=O)Nc2ccc(N3CCCC3)cc2)c1 |  | 4.47 µM (active)
39 | COC(=O)c1ccc(NCC(=O)c2ccccc2)cc1 |  | 10 µM (active)
40 | COc1cc(SC)ccc1C(=O)Nc1cc(C)ccn1 | -13.8% (inactive) | 
41 | Cc1nonc1C(=O)N/N=C/c1ccc(O)cc1 |  | 5.01 µM (active)
42 | COC(C)C(C(=O)OCC1=CCN2CC[C@H](O)[C@@H]12)C(C)C (some centres undefined) | 0.48% (inactive) | 
43 | C[C@H]1Cc2c(-c3ccccc3)nc3c(c2CO1)CN(C(=O)C1CC1)CC3 | -7.42% [at 7.66 µM] (inactive) | 
44 | COc1ccc(C(=O)Nc2ccccc2C(=O)N/N=C/c2ccccc2OC)cc1 |  | 6.31 µM (active)
45 | CCOC(=O)C1=NO[C@@]2(C=C(Br)C(=O)[C@H]3O[C@H]32)C1 | 1.87% (inactive) | 
46 | COc1ccccc1C(=O)Nc1ccc(NC(=O)c2ccco2)c(C)c1 |  | 10 µM (active)
47 | C[C@H]1Cc2c(COc3ccccc3)nc3c(c2CO1)CN(C(=O)Nc1cccc(C#N)c1)CC3 | -0.91% [at 7.66 µM] (inactive) | 
48 | Cc1ccc(C(=O)CNc2ccc(F)cc2)cc1 | 0.448% (inactive) | 

Row | Structure (SMILES) | activity change, negative = inhibition | Potency
49 | COC(=O)C1=C(C(=O)OC)[C@@H]2N(C)c3ccccc3[C@@]23C[C@@H](C(=O)OC)N(S(=O)(=O)c2ccc(Br)cc2)C3=N1 | -4.44% [at 7.66 µM] (inactive) | 
50 | COc1ccc(-c2csc(Nc3ccccn3)n2)cc1 | -10.1% (inactive) | 
51 | COc1ccc2c(c1)O[C@@H](c1ccc3c(c1)OCO3)[C@H](OC(=O)NCCc1ccc(OC)c(OC)c1)C2=O | 0.102% (inactive) | 
52 | OC[C@H]1O[C@@H](n2cnc3c(NC4CCCC4)ncnc32)[C@H](O)[C@H]1O | -4.96% (inactive) | 
53 | CC[C@H](C)[C@@H](NC(=O)O[C@@H]1C(=O)c2cc(OC)ccc2O[C@H]1c1cccc(OC)c1)C(=O)OC | 4.76% (inactive) | 
54 | COC1(C2=NCCN2)COc2ccccc2O1 (centres undefined) | -1.93% (inactive) | 
55 | CCN(CC)c1ccc(C(=O)N/N=C/c2ccc(N3CCOCC3)cc2)cc1 | 0.996% (inactive) | 
56 | Brc1ccc2nc(N3CCCC3)sc2c1 | -10.5% (inactive) | 
57 | CCCCS(=O)(=O)N1C2=NC(C(=O)OC)=C(C(=O)OC)[C@@H]3N(Cc4ccccc4)c4ccccc4[C@]23C[C@H]1C(=O)OC | -7.24% [at 7.66 µM] (inactive) | 
58 | COc1cccc(/C=N/Nc2cc(C)nc(-c3ccccc3O)n2)c1O | -0.876% (inactive) | 
59 | C[C@@]12CCC(=O)C=C1CC[C@H]1C2[C@@H](O)C[C@]2(C)[C@@H]1CC[C@@]2(O)C(=O)COC(=O)C1CCCC1 (some centres undefined) | -5.73% [at 7.66 µM] (inactive) | 
60 | C=CC(C1=CC(=O)C=CC1=O)c1ccc(O)cc1 (centres undefined) | 0.217% (inactive) | 
61 | CCOC(=O)C1=C(C)c2ccccc2OC1C(=O)OCC (centres undefined) | 2.5% [at 39.9 µM] (inactive) | 
62 | Cc1ccc(-c2nc3ccccc3[nH]2)cc1NC(=O)c1sc2ccccc2c1Cl | -4.49% (inactive) | 
63 | CC(C)(C)OC(=O)NCCCCC1=CC2=CC(=O)C(C)(OC(=O)c3cccs3)C(=O)C2=CO1 (centres undefined) | inactive | 
64 | COc1ccc(-c2nc3c(c4c2C[C@H](c2ccccc2)OC4)CN(C(=O)c2cccnc2)CC3)c(C)c1 | -3.92% [at 7.66 µM] (inactive) | 
65 | COCOc1cc(OC)ccc1C(=O)/C=C/c1ccc([N+](=O)[O-])cc1 | -1.04% (inactive) | 
66 | COc1ccccc1C(=O)NNC(=O)c1ccc(NC(=O)c2ccccc2)cc1 | 2.71% (inactive) | 
67 | Cc1ccc(CC2(O)CCN(CCOc3ccc(O)cc3)CC2)cc1 | -0.52% [at 39.9 µM] (inactive) | 
68 | Cc1ccc(-c2nc3ccccc3[nH]2)cc1N |  | 6.31 µM (active)
69 | COC(=O)CCCC1=CC2=CC(=O)C(C)(OC(=O)c3cccs3)C(=O)C2=CN1c1cccc(C#N)c1 (centres undefined) | 0.0108% [at 7.66 µM] (inactive) | 
70 | C/C=C1\C2C=C(C)CC1(N)c1ccc(=O)[nH]c1C2 (centres undefined) | 1.02% [at 39.9 µM] (inactive) | 
71 | Cc1cc2oc(=O)cc(-c3ccccc3)c2c(C)c1-c1ccc(OC(F)(F)F)cc1 | 2.9% [at 39.9 µM] (inactive) | 
72 | COc1ccccc1N=Cc1c(O)c2ccccc2oc1=O |  | 14.1 µM (active)

Row | Structure (SMILES) | activity change, negative = inhibition | Potency
73 | Cc1ccc(-c2cn3cc(C)ccc3n2)cc1 |  | 11.2 µM (active)
74 | CCN1C(=O)N[C@@H](c2ccccc2)C(C(=O)OC)=C1C | -0.704% [at 7.66 µM] (inactive) | 
75 | COc1cc(/C=N/NC(=O)c2ccccc2)ccc1OS(=O)(=O)c1ccccc1 | -4.13% (inactive) | 
76 | CCc1ccc(-c2cc(C(=O)NCc3ccco3)c3ccccc3n2)s1 | -13.6% (inactive) | 
77 | COc1ccccc1CNC(=O)c1ccc(SC)cc1OC | -0.807% (inactive) | 
78 | CCCCC[C@H](O)/C=C/[C@@H]1[C@@H](CC(=O)CCC(=O)O)[C@@H](O)C[C@H]1O | 0.788% (inactive) | 
79 | CCOc1cc(NC(=O)c2ccccn2)c(OCC)cc1NC(=O)c1ccc(OC)cc1 | -0.562% (inactive) | 
80 | C=CCN1c2ccccc2[C@]23C[C@@H](C(=O)OC)N(S(=O)(=O)c4ccc([N+](=O)[O-])cc4)C2=NC(C(=O)OC)=C(C(=O)OC)[C@H]13 | -1.89% [at 7.66 µM] (inactive) | 
81 | CC(=NCc1ccco1)C1=C(O)c2ccccc2C1=O | -1.04% (inactive) | 
82 | Cc1cc(C(=O)N/N=C/c2ccc(N3CCOCC3)cc2)c(C)o1 |  | 11.2 µM (active)
83 | CCn1c(/C=N/NC(=O)c2ccc(OC)cc2)nc2ccccc21 | -1.47% (inactive) | 
84 | COc1cc(NC(=O)c2ccc3c(c2)OCO3)ccc1NC(=O)c1cccs1 | -5.78% (inactive) | 
85 | COC(=O)CCCC1=CC2=CC(=O)C(C)(OC(=O)c3cccs3)C(=O)C2=CN1CC1CC1 (centres undefined) | -3.89% [at 7.66 µM] (inactive) | 
86 | O=C(OCc1ccc([N+](=O)[O-])cc1)c1ccccn1 | 1.98% (inactive) | 
87 | COc1cccc(/C=N/NC(=O)c2[nH]nc3c2CCc2ccccc2-3)c1O | -1.04% (inactive) | 
88 | C#CCCOC(=O)N1C2=NC(C(=O)OC)=C(C(=O)OC)[C@@H]3N(C)c4ccc(OC)cc4[C@]23C[C@H]1C(=O)OC | -8.5% [at 7.66 µM] (inactive) | 
89 | N/C(=N\OC(=O)c1ccc([N+](=O)[O-])cc1)c1ccccn1 |  | 8.91 µM (active)
90 | COc1ccc(-c2nc3c(c4c2C[C@H](c2ccccc2)OC4)CN(S(=O)(=O)c2c(C)noc2C)CC3)c(C)c1 | -5.25% [at 7.66 µM] (inactive) | 
91 | COc1cccc([C@@H]2Oc3ccc(Br)cc3C(=O)[C@H]2OC(=O)NCc2ccc3c(c2)OCO3)c1 | 0.893% (inactive) | 
92 | CC1(OC(=O)c2ccc(Cl)nc2)C(=O)Cc2cc(-c3ccsc3)ncc2C1=O (centres undefined) | -0.318% [at 7.66 µM] (inactive) | 
93 | C/C=C(\C)C(=O)OC1C(OC(=O)C2(C)OC2C)c2cc3ccc(=O)oc3cc2OC1(C)C (centres undefined) | 0.763% (inactive) | 
94 | COc1ccc(/C=N/NC(=O)c2ccccc2)cc1OS(=O)(=O)c1ccccc1 | -0.772% (inactive) | 
